PubChem BioAssay (NCATS)
Where “and” joins values, the source holds several entries; their conditions need not be identical. Identical values can stand only once. Results filed as inconclusive are left out. Calls of active or inactive are those of the source. The call rests on the fitted dose curve; in most records, active means well fitted inhibition curve with a large enough effect; inconclusive means small, poorly fitted or top-dose-only effect; inactive means no such curve, though single readings can be large or run the other way.

assay: qHTS assay to identify inhibitors of the type 1 interferon - major histocompatibility complex class I in skeletal muscle: Counter screen cell viability and HiBit confirmation (AID 1347412); conditions: iHSKM muscle cells + IFN-b, HiBiT or CellTiter-Glo, 24 h; HiBiT; further: nearly all actives have a fitted effect of over 60% in size
How it was run: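 Myoblasts (C25cl48, HLA-B HiBiT) seeded in medium without dexamethasone, IFN-b 4 ng/ml added except unstimulated columns; 1 hr later compounds pinned (12-pt 1:3, top 46 uM final). Incubated 24 hrs, lysed 10 min, luminescence measured.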
Potency means the concentration at half of the fitted maximal effect.

| SMILES | Potency |
| --- | --- |
| C/C=C(/C)C(=O)O[C@H]1C(C)=C2[C@H]([C@@H]1OC(=O)CCCCCCC)[C@@](C)(OC(C)=O)C[C@H](OC(=O)CCC)[C@@]1(O)[C@H]2OC(=O)[C@@]1(C)O | 0.0079 µM (active) |
| Cc1[nH]nc2ccc(-c3cncc(OC[C@@H](N)Cc4c[nH]c5ccccc45)c3)cc12 | 1.11 µM (active) |
| CC(C)[C@]12O[C@H]1[C@@H]1O[C@]13[C@]1(O[C@H]1C[C@H]1C4=C(CC[C@@]13C)C(=O)OC4)[C@@H]2O | 0.0625 µM (active) |
| O=c1[nH]c2ccc(Cl)cc2c(N[C@@H]2CN3CCC2CC3)c1-c1nc2ccccc2[nH]1 | 3.52 µM (active) |
| CC1=C(O)C(=O)C=C2C1=CC=C1[C@@]2(C)CC[C@@]2(C)[C@@H]3C[C@](C)(C(=O)O)CC[C@]3(C)CC[C@]12C | 0.787 µM (active) |
| COc1ccc2c(c[n+](C)c3c4cc5c(cc4ccc23)OCO5)c1OC | 7.01 µM (active) |
| CC[C@@]1(O)C(=O)OCc2c1cc1n(c2=O)Cc2cc3ccccc3nc2-1 | 1.76 µM (active) and 1.98 µM (active) |
| CCN1CCN(C(=O)Cc2ccc(Nc3ncc(F)c(Nc4ccc(C(=O)Nc5ccccc5Cl)cc4)n3)cc2)CC1 | 14 µM (active) |
